# Compounds with a hit are over-represented: about 1.5% of the library has one in this group of screens.
# PP1 inh = counter-screen for PP5 inhibitors: inhibitors of human PP1-alpha; 320,000 compounds, 0.9% hits; purified PP1alpha, OMFP fluorescence; inhibition, % at 6.7 µM;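 active means inhibition above the mean inhibition of all tested compounds plus 3 SD, computed separately for each screening campaign, cut at about 15% in these data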
# DYRK1A inh = inhibitors of rat Dyrk1A kinase; ADP-Glo luminescence, NFATc1 peptide; Q63470; inhibition, % at 12.5 µM; 310,000 compounds, 0.43% hits; in the data active means inhibition above about 50%;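 further: plate controls were vehicle with enzyme for no effect and no enzyme for full effect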
# STK33 inh = human STK33 kinase inhibition; Q9BYT3; purified STK33, MBP phosphorylation, ADP-Glo luminescence; inhibition, % at 10 µM; 320,000 compounds, 0.073% hits;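 active means inhibition at or above 25%, using the most active replicate where run in duplicate; inactive means inhibition below 25%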
# HIF act = HIF pathway transcriptional activation; U2OS HRE-luciferase reporter, luminescence; normalized: DMSO 0%, desferrioxamine 100%; activation, % at 7.5 µM (by protocol); 300,000 compounds, 0.32% hits; AID 1910;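 active means mean activation of at least 10% of the iron chelator positive control signal, with at least half of replicates also reaching 10%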
# PP5 inh = blocks human protein phosphatase 5 activity; AID 1987; purified PP5c, OMFP substrate fluorescence; 320,000 compounds, 0.18% hits; P53041; inhibition, % at 6.7 µM;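 active means inhibition above the campaign's mean inhibition across all tested compounds plus 3 SD, cut at about 9.5% in these data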;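 further: 0% = DMSO only and 100% = 100 µM cantharidin control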
# Target sequence (P53041 whole entry, looked up): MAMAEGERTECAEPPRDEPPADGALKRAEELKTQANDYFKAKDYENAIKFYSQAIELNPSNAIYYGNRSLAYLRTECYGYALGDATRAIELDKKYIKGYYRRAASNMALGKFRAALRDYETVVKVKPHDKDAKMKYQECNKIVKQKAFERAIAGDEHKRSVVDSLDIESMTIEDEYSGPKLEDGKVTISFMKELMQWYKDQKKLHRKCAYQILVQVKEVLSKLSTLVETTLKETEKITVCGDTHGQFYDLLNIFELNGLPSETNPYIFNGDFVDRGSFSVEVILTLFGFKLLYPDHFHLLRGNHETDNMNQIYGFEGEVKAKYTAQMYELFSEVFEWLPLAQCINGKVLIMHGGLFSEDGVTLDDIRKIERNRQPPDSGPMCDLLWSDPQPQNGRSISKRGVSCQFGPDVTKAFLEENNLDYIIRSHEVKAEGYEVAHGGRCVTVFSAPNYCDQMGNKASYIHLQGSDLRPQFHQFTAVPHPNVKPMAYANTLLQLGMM
# PP1 confirm = human PP1 phosphatase inhibition, confirmation. purified PP1alpha, OMFP substrate fluorescence. inhibition, % at 6.7 µM. 1,900 compounds, 52% hits. shares compounds with PP1 inh. AID 2358;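 active means mean PP1 inhibition above a set limit taken from the earlier primary screen, cut at about 15% in these data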
# PP5 inh counter = counter-screen for PP1 inhibitors: human PP5 phosphatase inhibition | shares compounds with PP1 inh | purified PP5c, OMFP fluorescence | 1,900 compounds, 4% hits | inhibition, % at 6.7 µM;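 active means mean PP5 inhibition over triplicate wells above about 9.5% taken from the earlier PP1 screen, limit read from the data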
# * = called active by the depositor; x = not tested or not shown.
SMILES,PP1 inh,DYRK1A inh,STK33 inh,HIF act,PP5 inh,PP1 confirm,PP5 inh counter
CN(C)C(=O)c1cnc(-c2ccccc2)nc1-c1ccccc1,-3,4,-1,-1,0,x,x
O=C(O)c1cc(-c2ccc(N3CCOCC3)cc2)nn1-c1ccccc1Cl,34*,-4,-2,0,-2,38*,0
S=c1[nH]nc(-c2ccccn2)n1/N=C/c1ccc(Cl)c(Cl)c1,2,x,-1,0,2,x,x
COC(=O)c1sc(N2C(=O)C(O)=C(C(=O)c3ccc(C)o3)C2c2ccco2)nc1C (stereo not drawn),1,-1,-1,0,6,x,x
O=[N+]([O-])c1ccc(CCNc2cccc3ccccc23)c([N+](=O)[O-])c1,25*,7,0,-1,1,24*,-2
CCOC(=O)CCCn1ccc2cc(S(=O)(=O)N3CCCC3)ccc21,0,-3,-1,1,1,x,x
COc1ccc(OC)c(/C=C/C(=O)OCC(=O)Nc2nnc(-c3ccccc3)o2)c1,33*,4,-1,x,1,28*,-2
CCCOc1ccc2[nH]c(C(=O)N/N=C/c3cc(OC)c(OC)c(OC)c3)cc2c1,-4,1,0,-17,2,x,x
O=C(NNC(=O)c1cc2cc3ccccc3nc2s1)c1ccc(F)cc1,24*,4,-1,0,4,7,-6
CCN(CC)CCOC(=O)c1ccc(N/C=C(/C#N)c2nc(-c3ccc(OC)c(OC)c3)cs2)cc1,66*,0,8,0,2,35*,-1
Cc1cc2c(s1)c1cnn(-c3ccccc3)c(=O)c1n2C,x,-15,x,x,x,x,x
CSCc1cc(N(C)C)nc(SCc2ccc(Cl)c(Cl)c2)n1,22*,12,4,-1,1,10,-2
C/C(CC(=O)Nc1ccccn1)=N\NC(=O)C(=O)Nc1cccc(C)c1,2,-1,0,0,2,x,x
Cc1cccc(NC(=O)Cn2c(C)c(C#N)c3ccccc32)c1C,21*,-3,-1,2,2,19*,-1
O=C(NC(C(=O)N/N=C/c1c2ccccc2cc2ccccc12)c1n[nH]c(=O)c2ccccc12)c1ccccc1 (stereo not drawn),18*,4,1,0,4,17*,-2
O=C(CSc1ccc([N+](=O)[O-])cn1)Nc1ccc2c(c1)OCO2,2,-2,0,1,2,x,x
CCOC(=O)c1cnc(-n2nc(C)cc2C)nc1NCc1ccccc1,54*,-6,-1,0,7,58*,1
Cc1ccc(S(=O)(=O)n2nccc2-c2c(-c3ccc(Cl)cc3)noc2C)cc1,-1,-3,1,1,1,x,x
Cc1c(C(=O)OCC(=O)Nc2ccccc2OC(F)F)cccc1[N+](=O)[O-],23*,-1,-1,0,2,0,-2
COc1ccc2sc(-c3ccc(S(C)(=O)=O)cc3)c(C#CCO)c2c1,x,15,0,x,x,x,x
O=C1C=CC(=O)N1CCNc1ncc(C(F)(F)F)cc1Cl,x,-1,x,0,x,x,x
COc1ccc(Cn2c(=O)c3[nH]cnc3n(-c3ccc(C)cc3)c2=O)cc1,0,-3,0,-1,5,x,x
O=C(O)C1=CC[C@@H](c2ccc(Cl)cc2)N(S(=O)(=O)c2ccc(Cl)cc2)[C@H]1c1ccc(Br)cc1,x,-12,x,x,x,x,x
CCCC(=O)NC(c1ccc(OC)c(OC)c1)c1cc(Cl)c2cccnc2c1O (stereo not drawn),1,-5,-1,0,5,x,x
COC(=O)c1cccc(F)c1C(=O)c1cccc2ccccc12,x,4,x,x,x,x,x
SMILES,PP1 inh,DYRK1A inh,STK33 inh,HIF act,PP5 inh,PP1 confirm,PP5 inh counter
c1cncc(-c2cccnc2)c1,-1,-2,-1,0,-2,x,x
O=C(COc1coc(CN2CCCc3ccccc32)cc1=O)Nc1ccc([N+](=O)[O-])cc1,21*,-2,x,0,-2,4,-4
O=C(Cc1csc(NC(=O)Nc2ccc(Cl)cc2)n1)NC1CCCC1,24*,1,-1,0,4,19*,-3
O=C(Nc1ccccc1Cl)c1c(F)c(F)c(F)c(F)c1F,0,0,0,-1,1,x,x
CC[C@]12c3[nH]c4ccccc4c3CCN1C(=O)C(CC(=O)NCc1ccc(OC)c(OC)c1)C[C@@H]2C(=O)N1CCN(C(=O)C2CC2)CC1 (stereo partly drawn),x,x,0,x,x,x,x
COc1ccc(NC(=O)c2cc(C)nc3ccccc23)cc1S(=O)(=O)N1CCOCC1,x,2,1,x,x,x,x
COc1cccc(N=Nc2ccc3cccnc3c2O)c1,31*,3,-2,5,4,25*,-2
CC(C)(O)P(=O)(O)CCc1ccccc1,-1,2,-1,-1,1,x,x
COc1cc(CN(C2CCCCC2)S(=O)(=O)c2ccc(S(=O)(=O)N(C)C3CCCCC3)cc2)cc(OC)c1OC,19*,2,-2,0,2,-2,-3
Cc1ccc(C(=O)O/N=C/c2c(N3CCOCC3)n(C)c3ccccc23)cc1,21*,9,0,0,3,-1,1
O=C(Nc1nn[nH]n1)c1cccc([N+](=O)[O-])c1,1,0,-2,0,-1,x,x
CSCCC(NC(=O)COc1ccccc1)C(=O)N(C)CC(=O)Nc1c(C)cccc1C (stereo not drawn),21*,7,0,0,0,-5,-4
CCn1c(CSc2nc3ccccc3s2)nnc1SCC(=O)c1ccc(Cl)cc1,22*,-4,-1,0,-1,4,1
c1ccc(-c2nccc(-c3ccc(-n4cnc5ccccc54)cc3)n2)cc1,18*,-1,-2,0,3,25*,0
COC(=O)c1sc(N2C(=O)C(O)=C(C(=O)c3ccc(C)o3)C2c2cccs2)nc1C (stereo not drawn),23*,-1,1,0,2,21*,0
Cc1ccc(CNC(=O)c2ccc(N3CCC4(CC3)CC(c3ccccc3)=NO4)c(NC(=O)c3ccco3)c2)cc1,20*,1,-2,-7,3,16*,-2
CC(=O)NC(c1ccc(C)cc1)c1cc([N+](=O)[O-])c2cccnc2c1O (stereo not drawn),19*,-4,0,0,6,21*,3
Cc1ccc(/C=N/n2c(-c3ccc(Cl)cc3)n[nH]c2=S)s1,20*,0,-2,0,2,10,-4
COc1ccc(/C=C/c2nnc(NC(=O)COc3ccc(C)cc3)s2)cc1,18*,-1,0,-3,-4,7,-6
CCCN=Cc1c(CCC)[nH]n(-c2nc3ccccc3s2)c1=O,-3,-7,-1,1,2,x,x

# Bioassay records as filed in PubChem.
